# PubChem BioAssay (NCATS)
# Results filed as inconclusive are left out. Entries that show only a call come without a potency. The source made the active and inactive calls. Unless noted, the call rests on the fitted dose curve; in most records, active means well fitted curve in the direction sought with a large enough effect; inconclusive means small, poorly fitted or top-dose-only effect, or another doubt; inactive means no such curve, though single readings can be large; an effect the other way counts as inactive or inconclusive.
# How the values were obtained:
# [1] = target: DNA repair nuclease/redox regulator APEX1 (Homo sapiens) (UniProt P27695); test: qHTS Validation Assay for Inhibitors of the Human Apurinic/apyrimidinic Endonuclease 1 (APE1) (AID 1705;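 further: TAMRA fluorescence gain over two minutes as APE1 cuts a quenched THF abasic duplex; series mostly up to about 57 µM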)
# How it was run: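 Fluorogenic double-stranded THF abasic-site substrate (5'-TAMRA/3'-BHQ-2), 50 nM final. Enzyme preincubated with compound 15 min at room temperature, then substrate added. Kinetic fluorescence (ex 525/em 598 nm) read three times at 60 s intervals; activity taken as third-minus-first read difference.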
# [2] = Counterscreen for APE1 Inhibitors: Fluorescent Dye Displacement Validation Assay (AID 1707)
# How it was run: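 Compounds are scored by their ability to displace Thiazole Orange (250 nM) from a 50 nM TAMRA-tagged duplex bearing a tetrahydrofuran abasic site. Buffer is 50 mM Tris-HCl pH7.5, 50mM NaCl, 2 mM MgCl2, 0.01% Tween-20.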
# [3] = target: Endonuclease 4 (Escherichia coli (strain K12)) (UniProt P0A6C1); test: Counterscreen for APE1 Inhibitors: qHTS Validation Assay for Inhibitors of Endonuclease IV (AID 1708)
# How it was run: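 2 nM enzyme was preincubated with compounds for 15 min at room temperature in 50 mM Tris-HCl pH 7.5, 50 mM NaCl, 2 mM MgCl2, 1 mM DTT, 0.01% Tween-20. 50 nM THF-abasic TAMRA/BHQ-2 duplex substrate started the reaction.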
# [4] = qHTS for differential inhibitors of proliferation of Plasmodium falciparum line Dd2 (AID 1882); settings: Potency: Plasmodium falciparum Dd2 proliferation inhibition;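 further: series mostly up to about 29 µM; compound exposure of 72 h on infected erythrocytes; nearly all actives have a fitted effect of over 65% in size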
# How it was run: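 SYBR Green I DNA fluorescence read-out, ex 485/em 535 nm. Signals were normalized to 0.29 uM artemisinin and DMSO wells, then corrected using vehicle-only plates flanking each stack. Parasite growth ran 72 h in erythrocytes before lysis.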
# [5] = qHTS for differential inhibitors of proliferation of Plasmodium falciparum line W2 (AID 1883); settings: Potency: Plasmodium falciparum W2 proliferation inhibition;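 further: potency means the concentration at half of the fitted maximal effect; parasites grown with compound for 72 h before lysis and staining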
# [6] = target: Ferritin light chain (Equus caballus) (UniProt P02791); test: qHTS Validation Assay for Identification of Novel General Anesthetics (AID 2323); further: series mostly up to about 77 µM
# How it was run: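 Horse-spleen apoferritin (10 uM) in PBS with 50% saturated 1-aminoanthracene; compounds pin-transferred, 10 min at room temperature. Fluorescence read at 380/535 nm, normalized to free 1-AMA and 1-AMA/apoferritin values; four-parameter Hill fit.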
# [7] = target: ATP-dependent DNA helicase Q1 (Homo sapiens) (UniProt P46063); test: qHTS Validation Assay for Inhibitors of RecQ-Like Dna Helicase 1 (RECQ1) (AID 2353)
# How it was run: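 50 nM RECQ1T1 preincubated 15 min with compound in Tris pH 8.0 buffer with MgCl2, DTT, Tween-20 and 2.5 ug/ml poly(dI-dC); started with 200 nM TAMRA/BHQ-2 forked duplex and 2 mM ATP. Unwinding read as fluorescence (525/598 nm), two reads 2 h apart.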
# [8] = target: RecQ-like DNA helicase BLM (Homo sapiens) (UniProt P54132); test: qHTS Validation Assay for Inhibitors of Bloom's syndrome helicase (BLM) (AID 2364)
# How it was run: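 BLM 50 nM in 25 mM Tris-HCl pH 8.0, 5 mM NaCl, 2 mM MgCl2, 1 mM DTT, 0.01% Tween-20, 2.5 ug/ml poly(dI-dC); 15 min cpd preinc, RT. Start: 200 nM forked DNA + 2 mM ATP (final). TAMRA read, 2 reads 2 h apart.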
# [9] = Cytometric Cell-Based qHTS for Inhibitors of the mTORC1 Signaling Pathway in MEF (Tsc2-/-, p53-/-) Cells (AID 2660);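 further: percent of cells above a phospho-rpS6 to PI ratio cutoff in each well; series mostly up to about 38 µM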
# How it was run: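 Immunofluorescence qHTS of rpS6 Ser235/236 phosphorylation: MEFs (Tsc2-/-, p53-/-) treated 24 h, 37 C, in DMEM + 10% FBS. Alexa-488 signal normalized to PI count, referenced to rapamycin (7.5 nM) and DMSO; PI cell number recorded for viability.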
# [10] = High Content Imaging Cell-Based qHTS for Inhibitors of the mTORC1 Signaling Pathway in MEF (Tsc2-/-, p53-/-) Cells (AID 2666);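 further: percent of cells scored positive for phospho-rpS6 Ser235/236 immunostaining by imaging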
# How it was run: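 Read-out: % positive cells per well, with thresholds from highest- and lowest-signal wells, based on phospho-rpS6 (Ser235/236) intensity normalized to Hoechst nuclear stain. Cells: Tsc2-/-, p53-/- MEFs carrying empty vector; compound 24 hrs, 37 degree Celsius.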
# [11] = High Content Imaging Cell-Based qHTS for Inhibitors of the mTORC1 Signaling Pathway in MEF Cells (AID 2667);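 further: Tsc2-/- p53-/- MEFs stably re-expressing wild-type Tsc2 exposed 24 h; series mostly up to about 38 µM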
# How it was run: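 MEF (Tsc2-/-, p53-/-, WT Tsc2 re-expressed); cpd 24 h, 37 °C; PFA fix; Alexa-488 anti-p-rpS6 Ser235/236, PI, Hoechst; IN Cell imaging; Hoechst/Alexa-488 intensity ratio; % active cells, thresholds set from rapamycin and DMSO wells.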
# [12] = Cytometry Cell-Based qHTS for Inhibitors of the mTORC1 Signaling Pathway in MEF cells (AID 2668);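 further: Tsc2-/- p53-/- mouse embryonic fibroblasts stably re-expressing wild-type Tsc2; percent cells positive for phospho-rpS6 Ser235/236 relative to propidium iodide stain; series mostly up to about 38 µM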
# How it was run: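 MEFs (Tsc2-/-, p53-/- stably expressing WT Tsc2) treated 24 h at 37 degree Celsius, fixed, stained with Alexa-488 anti-phospho-rpS6 Ser235/236 and propidium iodide; Acumen laser scanning. Reported as % positive cells, phospho-S6 normalized to PI.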
# [13] = Validation screen for inhibitors of Lassa infection (AID 463096; calls by dose curve)
# [14] = Validation screen for small molecules that induce DNA re-replication in MCF 10A normal breast cells (AID 463097); further: nearly all actives have a fitted effect of over 60% in size
# How it was run: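 MCF 10A cells exposed to compound 48 hr at 37 C, 5% CO2, then Hoechst-stained 40 min. Laser-scanning imaging of nuclear DNA content (405 nm ex, 500-530 nm em); re-replication scored as rise in nuclei with elevated fluorescence intensity.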
# [15] = target: Ubiquitin carboxyl-terminal hydrolase 2 (Homo sapiens) (UniProt O75604); test: qHTS Validation Assay for Inhibitors of Ubiquitin-specific Protease USP2a Using CHOP2 as the Reporter (AID 463106)
# How it was run: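 USP2 core (10nM final) was preincubated with compound for 30min at RT in 20mM Tris-HCl pH 8.0, 2mM CaCl2, 2mM beta-mercaptoethanol, 0.05% CHAPS. Ub-CHOP2 and reporter substrate (25nM each) were added, and fluorescence (Ex 485/Em 531nm) was read after 60min.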
# [16] = target: DNA polymerase III PolC-type (Bacillus subtilis (strain 168)) (UniProt P13267); test: qHTS Validation Assay for the Inhibitors of DNA Replication in Gram-Positive Bacteria (AID 485295);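 further: PicoGreen fluorescence of double-stranded DNA made on primed circular M13 template; series mostly up to about 57 µM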
# How it was run: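 Reconstituted B. subtilis Pol III holoenzyme (PolC, beta clamp, SSB, primase) preincubated with compound, then M13Gori single-stranded circular template with dNTPs/NTPs added; room temperature reaction. Stopped with EDTA/PicoGreen; dsDNA fluorescence read, EDTA as full-inhibition control.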
# [17] = target: Tumor susceptibility gene 101 protein (Homo sapiens) (UniProt Q99816); test: qHTS Validation Assay for Iinhibitors of HIV-1 Budding by Blocking the Interaction of PTAP/TSG101 (AID 485342; calls by dose curve)
# How it was run: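 Tsg101 binding domain (10 uM) with FITC-labeled PTAP peptide (50 nM) in HEPES pH 7.5 buffer, 20 min at r.t. with compounds. Binding measured by fluorescence polarization.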
# Sequence of Tumor susceptibility gene 101 protein (Homo sapiens) (Q99816 whole entry, looked up, the tested form may be a part): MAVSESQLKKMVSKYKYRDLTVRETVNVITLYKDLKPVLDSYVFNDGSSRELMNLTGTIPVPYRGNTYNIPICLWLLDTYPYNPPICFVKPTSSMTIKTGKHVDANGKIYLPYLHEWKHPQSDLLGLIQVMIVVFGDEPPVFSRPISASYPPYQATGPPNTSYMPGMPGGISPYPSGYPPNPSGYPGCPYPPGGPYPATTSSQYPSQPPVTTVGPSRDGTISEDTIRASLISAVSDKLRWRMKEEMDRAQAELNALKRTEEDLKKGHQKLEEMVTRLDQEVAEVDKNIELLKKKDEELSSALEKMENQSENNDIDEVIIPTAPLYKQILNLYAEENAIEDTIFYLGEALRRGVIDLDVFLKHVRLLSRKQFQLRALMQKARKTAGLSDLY
# Sequence of Ubiquitin carboxyl-terminal hydrolase 2 (Homo sapiens) (O75604 whole entry, looked up): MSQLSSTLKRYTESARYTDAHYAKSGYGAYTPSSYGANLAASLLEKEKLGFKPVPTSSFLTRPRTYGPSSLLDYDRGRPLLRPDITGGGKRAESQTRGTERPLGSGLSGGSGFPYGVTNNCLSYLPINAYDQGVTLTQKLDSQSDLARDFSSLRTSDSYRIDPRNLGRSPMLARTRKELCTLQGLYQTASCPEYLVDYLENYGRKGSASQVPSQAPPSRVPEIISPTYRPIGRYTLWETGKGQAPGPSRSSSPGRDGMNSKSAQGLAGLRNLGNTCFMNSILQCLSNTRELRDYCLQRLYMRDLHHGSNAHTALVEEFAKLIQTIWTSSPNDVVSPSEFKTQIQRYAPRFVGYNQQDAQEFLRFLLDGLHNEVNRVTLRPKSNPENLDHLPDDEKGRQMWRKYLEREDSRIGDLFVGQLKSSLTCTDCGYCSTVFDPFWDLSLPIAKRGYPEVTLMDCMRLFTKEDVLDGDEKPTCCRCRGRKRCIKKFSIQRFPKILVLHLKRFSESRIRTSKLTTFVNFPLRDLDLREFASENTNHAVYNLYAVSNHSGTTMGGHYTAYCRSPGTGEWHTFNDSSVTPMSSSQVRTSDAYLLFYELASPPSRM
# Sequence of DNA repair nuclease/redox regulator APEX1 (Homo sapiens) (P27695 whole entry, looked up): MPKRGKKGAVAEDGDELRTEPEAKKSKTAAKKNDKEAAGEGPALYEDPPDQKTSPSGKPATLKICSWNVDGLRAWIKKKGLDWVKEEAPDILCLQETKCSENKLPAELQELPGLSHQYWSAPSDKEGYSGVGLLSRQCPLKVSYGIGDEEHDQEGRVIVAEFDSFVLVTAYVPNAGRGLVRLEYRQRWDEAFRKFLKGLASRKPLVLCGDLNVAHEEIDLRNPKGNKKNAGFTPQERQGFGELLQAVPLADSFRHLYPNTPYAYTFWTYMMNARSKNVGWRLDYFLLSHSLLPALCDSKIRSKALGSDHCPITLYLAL
# Sequence of Ferritin light chain (Equus caballus) (P02791 2-175 limits assumed): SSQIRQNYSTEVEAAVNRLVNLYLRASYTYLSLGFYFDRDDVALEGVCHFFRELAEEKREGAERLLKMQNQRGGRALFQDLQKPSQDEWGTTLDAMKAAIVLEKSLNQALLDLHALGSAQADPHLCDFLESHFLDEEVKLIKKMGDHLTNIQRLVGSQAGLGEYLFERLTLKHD
# Sequence of RecQ-like DNA helicase BLM (Homo sapiens) (P54132 whole entry, looked up): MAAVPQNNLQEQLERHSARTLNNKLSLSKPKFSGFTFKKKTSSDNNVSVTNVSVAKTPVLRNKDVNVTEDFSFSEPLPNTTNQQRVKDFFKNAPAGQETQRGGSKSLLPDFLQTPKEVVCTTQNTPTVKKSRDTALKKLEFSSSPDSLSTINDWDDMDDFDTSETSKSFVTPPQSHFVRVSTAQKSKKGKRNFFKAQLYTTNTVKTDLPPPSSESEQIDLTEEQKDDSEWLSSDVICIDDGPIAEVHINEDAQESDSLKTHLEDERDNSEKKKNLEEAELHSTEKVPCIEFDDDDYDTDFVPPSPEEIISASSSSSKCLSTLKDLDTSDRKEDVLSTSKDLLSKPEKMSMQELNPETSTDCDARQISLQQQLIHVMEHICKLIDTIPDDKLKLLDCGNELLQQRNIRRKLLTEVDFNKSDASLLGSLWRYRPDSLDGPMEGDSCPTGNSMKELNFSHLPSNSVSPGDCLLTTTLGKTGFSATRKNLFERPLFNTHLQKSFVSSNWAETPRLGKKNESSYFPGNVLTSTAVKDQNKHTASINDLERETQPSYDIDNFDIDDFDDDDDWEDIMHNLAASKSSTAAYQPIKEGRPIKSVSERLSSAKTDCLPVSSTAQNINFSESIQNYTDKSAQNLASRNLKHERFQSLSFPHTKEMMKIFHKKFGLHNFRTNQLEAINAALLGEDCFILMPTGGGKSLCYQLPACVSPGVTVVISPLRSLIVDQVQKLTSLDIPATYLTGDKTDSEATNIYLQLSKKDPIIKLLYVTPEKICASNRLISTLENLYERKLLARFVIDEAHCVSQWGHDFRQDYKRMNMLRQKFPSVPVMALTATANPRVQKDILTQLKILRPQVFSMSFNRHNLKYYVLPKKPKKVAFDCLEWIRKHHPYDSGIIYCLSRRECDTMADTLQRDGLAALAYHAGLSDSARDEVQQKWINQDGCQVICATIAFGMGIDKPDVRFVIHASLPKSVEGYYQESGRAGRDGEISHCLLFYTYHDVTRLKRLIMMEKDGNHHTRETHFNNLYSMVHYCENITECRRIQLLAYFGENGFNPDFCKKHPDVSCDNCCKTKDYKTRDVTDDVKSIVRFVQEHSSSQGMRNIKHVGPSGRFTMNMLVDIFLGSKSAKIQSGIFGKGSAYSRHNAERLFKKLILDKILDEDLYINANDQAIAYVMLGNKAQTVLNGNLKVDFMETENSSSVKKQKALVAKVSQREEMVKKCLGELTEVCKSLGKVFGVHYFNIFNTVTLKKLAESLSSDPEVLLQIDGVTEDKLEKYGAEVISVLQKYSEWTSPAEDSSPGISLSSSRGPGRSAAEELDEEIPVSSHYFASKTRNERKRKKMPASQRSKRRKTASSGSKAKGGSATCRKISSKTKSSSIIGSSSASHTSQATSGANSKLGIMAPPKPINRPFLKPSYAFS
# Sequence of DNA polymerase III PolC-type (Bacillus subtilis (strain 168)) (P13267 whole entry, looked up): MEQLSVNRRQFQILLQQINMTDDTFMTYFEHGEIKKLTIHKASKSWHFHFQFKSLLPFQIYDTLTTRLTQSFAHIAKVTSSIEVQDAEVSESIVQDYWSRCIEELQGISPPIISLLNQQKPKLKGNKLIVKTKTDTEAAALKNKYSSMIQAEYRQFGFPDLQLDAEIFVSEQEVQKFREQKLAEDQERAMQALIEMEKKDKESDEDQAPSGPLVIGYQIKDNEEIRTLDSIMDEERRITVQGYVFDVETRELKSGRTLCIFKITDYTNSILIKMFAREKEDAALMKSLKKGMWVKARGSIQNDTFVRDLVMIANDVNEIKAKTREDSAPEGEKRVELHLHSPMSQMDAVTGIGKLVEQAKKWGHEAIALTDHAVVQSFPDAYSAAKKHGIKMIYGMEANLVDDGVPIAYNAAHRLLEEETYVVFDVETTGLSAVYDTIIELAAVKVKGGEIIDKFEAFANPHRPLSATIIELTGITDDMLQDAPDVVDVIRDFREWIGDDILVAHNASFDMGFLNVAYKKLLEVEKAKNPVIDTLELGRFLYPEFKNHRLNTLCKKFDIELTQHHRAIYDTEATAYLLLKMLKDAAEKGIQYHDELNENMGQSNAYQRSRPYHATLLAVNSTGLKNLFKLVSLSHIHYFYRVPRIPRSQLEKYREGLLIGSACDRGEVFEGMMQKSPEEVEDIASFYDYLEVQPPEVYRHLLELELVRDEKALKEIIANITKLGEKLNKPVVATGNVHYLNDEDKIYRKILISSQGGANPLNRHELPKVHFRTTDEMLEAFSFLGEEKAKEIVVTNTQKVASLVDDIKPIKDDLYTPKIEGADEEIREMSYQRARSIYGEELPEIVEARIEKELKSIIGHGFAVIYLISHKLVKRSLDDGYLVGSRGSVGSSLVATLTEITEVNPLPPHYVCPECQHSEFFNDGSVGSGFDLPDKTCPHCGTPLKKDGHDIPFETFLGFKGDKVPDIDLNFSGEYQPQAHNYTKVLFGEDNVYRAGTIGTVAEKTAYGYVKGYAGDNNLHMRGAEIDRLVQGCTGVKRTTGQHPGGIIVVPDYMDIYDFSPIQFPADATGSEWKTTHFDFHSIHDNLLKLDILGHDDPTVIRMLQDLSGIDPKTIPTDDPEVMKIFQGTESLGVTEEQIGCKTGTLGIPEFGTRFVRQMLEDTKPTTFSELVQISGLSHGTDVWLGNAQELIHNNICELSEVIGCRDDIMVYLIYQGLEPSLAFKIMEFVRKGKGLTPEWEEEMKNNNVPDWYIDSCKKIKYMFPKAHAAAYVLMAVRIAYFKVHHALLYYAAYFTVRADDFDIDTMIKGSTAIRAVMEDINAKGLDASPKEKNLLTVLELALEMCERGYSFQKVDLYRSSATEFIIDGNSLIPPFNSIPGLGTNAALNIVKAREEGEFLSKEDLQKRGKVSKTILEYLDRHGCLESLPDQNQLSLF
# Sequence of ATP-dependent DNA helicase Q1 (Homo sapiens) (P46063 whole entry, looked up): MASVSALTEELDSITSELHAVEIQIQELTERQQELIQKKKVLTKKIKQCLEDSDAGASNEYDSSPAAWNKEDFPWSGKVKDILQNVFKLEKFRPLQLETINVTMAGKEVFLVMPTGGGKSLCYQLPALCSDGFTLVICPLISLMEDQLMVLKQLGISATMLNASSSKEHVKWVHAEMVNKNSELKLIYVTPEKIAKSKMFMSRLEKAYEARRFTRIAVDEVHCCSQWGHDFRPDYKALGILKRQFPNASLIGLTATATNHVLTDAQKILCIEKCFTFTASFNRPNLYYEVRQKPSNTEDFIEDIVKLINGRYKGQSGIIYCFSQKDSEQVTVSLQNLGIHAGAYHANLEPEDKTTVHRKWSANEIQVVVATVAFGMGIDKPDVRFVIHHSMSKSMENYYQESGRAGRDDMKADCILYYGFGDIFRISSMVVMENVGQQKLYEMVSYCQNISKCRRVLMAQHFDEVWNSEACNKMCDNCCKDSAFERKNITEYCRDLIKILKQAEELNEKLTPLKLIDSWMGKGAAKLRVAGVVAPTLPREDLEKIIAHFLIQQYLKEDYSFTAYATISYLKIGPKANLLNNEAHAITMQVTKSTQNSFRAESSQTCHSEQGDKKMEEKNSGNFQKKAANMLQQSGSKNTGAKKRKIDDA
smiles,measurement,setting,value
O=[N+]([O-])c1ccc(O[C@@H]2O[C@H](CO)[C@@H](O)[C@H](O)[C@H]2F)c([N+](=O)[O-])c1,Potency,[1],inactive
same,Potency,[2],inactive
same,outcome,[3],inactive
same,Potency,[4],inactive
same,Potency,[5],11.2 µM (active)
same,outcome,[6],inactive
same,Potency,[7],inactive
same,Potency,[8],inactive
same,outcome,[9],inactive
same,Potency,[10],inactive
same,Potency,[11],inactive
same,Potency,[12],inactive
same,Potency,[13],inactive
same,Potency,[14],inactive
same,Potency,[15],inactive
same,Potency,[16],inactive
same,outcome,[17],inactive
